# Measurements reported in PubChem BioAssay.
# Active and inactive are the calls of the source.
# Experiments:
# [1] = small molecules captured by biotinylated probe aFSTL3 – biochemical, small-molecule microarray, fluorescence 635/667, stem cell growth factor project, primary screen (AID 1064); conditions: higher = more signal;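 also: measures binding of the biotinylated anti-FSTL3 antibody to printed compounds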
# [2] = binders from COS7 lysate, DM2A8 probe, primary screen, torsin A project, cell lysate, small-molecule microarray, fluorescence 635/667 (AID 1065); conditions: higher = more signal, COS7 lysate expressing mutant human TOR1A
# [3] = small molecules captured by biotinylated probe aFGF2 – biochemical, small-molecule microarray, fluorescence 635/667, stem cell growth factor project, primary screen (AID 1067); conditions: higher = more signal;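 also: measures binding of biotinylated aFGF2 protein to printed compounds on slides; z-score merges feature fluorescence and signal-to-noise across triplicate slides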
# [4] = small molecules captured by biotinylated probe aFGF10 – biochemical, small-molecule microarray, fluorescence 635/667, stem cell growth factor project, primary screen (AID 1071); conditions: higher = more signal;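 also: score merges 667 nm spot intensity and signal to noise from triplicate slides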
# [5] = biological target: Neurogenic locus notch homolog protein 2 (Homo sapiens) (UniProt Q04721); experiment: small molecules binding Notch2 protein – biochemical, small-molecule microarray, 635 nm fluorescence, stem cell growth factors, primary screen (AID 1073); conditions: higher = more signal
# [6] = biological target: Pro-neuregulin-1, membrane-bound isoform (Homo sapiens) (UniProt Q02297); experiment: small molecules binding neuregulin-1 protein – biochemical, small-molecule microarray, fluorescence 635/667, psychiatric disease protein project, primary screen (AID 1075); conditions: NRG1 binding, 635 nm fluorescence, higher = more signal;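 also: score combines 667 nm spot fluorescence with signal to noise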
# [7] = tested on: Neuregulin-1 EGF-like domain; experiment: small molecules binding NRG1 EGF domain – biochemical, small-molecule microarray, 635 nm fluorescence, primary screen (AID 1081); conditions: higher = more signal;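 also: binding of the protein to compounds printed on small-molecule microarray slides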
# [8] = FRG1 expression reporter modulators in myotubes – cell-based, C2C12 myotubes, firefly/Renilla luciferase, luminescence, FRG1 inhibition for FSHD, primary screen (AID 1084); conditions: FRG1 promoter luciferase, higher = more signal, called active from +8 up or from −8 down
# [9] = small molecules captured by biotinylated probe aFST – biochemical, small-molecule microarray, fluorescence 635/667, stem cell growth factor project, primary screen (AID 1086); conditions: higher = more signal;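 also: score merges 667 nm fluorescence with signal-to-noise of each printed compound spot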
# [10] = binders of probe aHhip on microarray, primary screen, stem cell growth factor project, biochemical, small-molecule microarray, fluorescence 635/667 (AID 1087); conditions: higher = more signal;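 also: score merges spot fluorescence at 667nm with spot signal to noise ratio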
# [11] = tested on: PRMT1 (protein arginine N-methyltransferase 1); experiment: small molecules binding arginine methyltransferase PRMT1 – biochemical, small-molecule microarray, 635 nm fluorescence, primary screen (AID 1088); conditions: higher = more signal;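 also: binding of Prmt1 protein to compounds spotted on small-molecule microarray slides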
# [12] = growth effects on S. cerevisiae YJM789 – YJM789 clinical isolate, OD600, 24 h, basal, primary screen (AID 1089); conditions: higher = more signal, called active from +8 up or from −8 down;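 also: growth of clinical yeast isolate S. cerevisiae YJM 789 seeded 1000 cells per well; test concentration not given here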
# [13] = S. pombe growth modifiers, basal conditions – strain 972, OD600, 24 h, no modulator, primary screen (AID 1090);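 also: basal condition with compound alone and no growth modifier present; test concentration not given here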; conditions: S. pombe 972 growth, higher = more signal, called active from +8 up or from −8 down
# [14] = budding yeast growth modifiers under rapamycin – strain BY4716, OD600, 96 h, primary screen (AID 1091); also: test concentration not given here; conditions: S. cerevisiae BY4716 + rapamycin, higher = more signal, called active from +8 up or from −8 down
# [15] = biological target: Torsin-1A-interacting protein 2 (Homo sapiens) (UniProt Q8NFQ8); experiment: small molecules binding lysate-expressed LULL1 – cell lysate, human LULL1 lysate, 635/667 nm fluorescence, primary screen (AID 1092); conditions: small-molecule microarray, hLULL1 lysate binding, 635 nm fluorescence; higher = more signal;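 also: probe is lysate of COS7 cells overexpressing human LULL1; score merges per-feature 667 nm fluorescence with signal-to-noise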
# [16] = optical density change of DRC41 E. coli – strain DRC41, OD650, 24 h, E. coli filamentation project, primary screen (AID 1093);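 also: MC1000 strain lacking acrAB efflux and sulA so SOS filamentation is blocked; test concentration not given here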; conditions: E. coli DRC41 growth, higher = more signal, called active from +8 up or from −8 down
# [17] = probe aLefty2 binding to arrayed compounds – biochemical, biotinylated probe, 635/667 nm fluorescence, primary screen (AID 1094); conditions: small-molecule microarray, higher = more signal;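 also: score merges spot fluorescence near 667 nm with spot signal-to-noise ratio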
# [18] = tested on: Noggin (protein binding on small-molecule microarray); experiment: small molecules binding Noggin protein – biochemical, 635/667 nm fluorescence, primary screen (AID 1095); conditions: 635 nm fluorescence, higher = more signal;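 also: score merges 667 nm feature fluorescence with signal to noise over triplicate slides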
# [19] = biological target: Neurogenic locus notch homolog protein 3 (Homo sapiens) (UniProt Q9UM47); experiment: small molecules binding NOTCH3 protein – biochemical, 635/667 nm fluorescence, primary screen (AID 1096); conditions: small-molecule microarray, 635 nm fluorescence, higher = more signal
# [20] = probe aEGFR binding to arrayed compounds – biochemical, biotinylated probe, 635/667 nm fluorescence, primary screen (AID 1097); conditions: small-molecule microarray, higher = more signal;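 also: probe is a biotinylated anti-EGFR antibody binding compounds printed on slides; score combines fluorescence near 667 nm and signal to noise of each spot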
# Chain of Pro-neuregulin-1, membrane-bound isoform (Homo sapiens) (Q02297 whole entry, looked up, the tested form may be a part, canonical isoform): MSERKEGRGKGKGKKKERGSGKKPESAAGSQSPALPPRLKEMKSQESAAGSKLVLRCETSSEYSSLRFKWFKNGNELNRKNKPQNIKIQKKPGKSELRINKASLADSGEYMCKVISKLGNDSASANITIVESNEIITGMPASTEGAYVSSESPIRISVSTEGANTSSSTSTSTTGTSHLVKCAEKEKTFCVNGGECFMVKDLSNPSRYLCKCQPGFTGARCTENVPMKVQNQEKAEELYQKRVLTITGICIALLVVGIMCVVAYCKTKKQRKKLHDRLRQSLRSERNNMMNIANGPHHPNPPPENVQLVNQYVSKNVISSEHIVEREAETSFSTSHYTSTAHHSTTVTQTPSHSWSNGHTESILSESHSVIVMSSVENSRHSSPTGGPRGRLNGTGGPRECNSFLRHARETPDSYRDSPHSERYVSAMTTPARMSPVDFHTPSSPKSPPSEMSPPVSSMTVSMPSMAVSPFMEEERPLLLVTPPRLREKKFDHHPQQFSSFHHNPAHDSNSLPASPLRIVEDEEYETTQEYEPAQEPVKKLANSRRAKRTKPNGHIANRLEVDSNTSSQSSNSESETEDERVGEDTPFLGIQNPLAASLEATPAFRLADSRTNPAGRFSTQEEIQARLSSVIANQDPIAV
# Chain of Neurogenic locus notch homolog protein 3 (Homo sapiens) (Q9UM47 whole entry, looked up): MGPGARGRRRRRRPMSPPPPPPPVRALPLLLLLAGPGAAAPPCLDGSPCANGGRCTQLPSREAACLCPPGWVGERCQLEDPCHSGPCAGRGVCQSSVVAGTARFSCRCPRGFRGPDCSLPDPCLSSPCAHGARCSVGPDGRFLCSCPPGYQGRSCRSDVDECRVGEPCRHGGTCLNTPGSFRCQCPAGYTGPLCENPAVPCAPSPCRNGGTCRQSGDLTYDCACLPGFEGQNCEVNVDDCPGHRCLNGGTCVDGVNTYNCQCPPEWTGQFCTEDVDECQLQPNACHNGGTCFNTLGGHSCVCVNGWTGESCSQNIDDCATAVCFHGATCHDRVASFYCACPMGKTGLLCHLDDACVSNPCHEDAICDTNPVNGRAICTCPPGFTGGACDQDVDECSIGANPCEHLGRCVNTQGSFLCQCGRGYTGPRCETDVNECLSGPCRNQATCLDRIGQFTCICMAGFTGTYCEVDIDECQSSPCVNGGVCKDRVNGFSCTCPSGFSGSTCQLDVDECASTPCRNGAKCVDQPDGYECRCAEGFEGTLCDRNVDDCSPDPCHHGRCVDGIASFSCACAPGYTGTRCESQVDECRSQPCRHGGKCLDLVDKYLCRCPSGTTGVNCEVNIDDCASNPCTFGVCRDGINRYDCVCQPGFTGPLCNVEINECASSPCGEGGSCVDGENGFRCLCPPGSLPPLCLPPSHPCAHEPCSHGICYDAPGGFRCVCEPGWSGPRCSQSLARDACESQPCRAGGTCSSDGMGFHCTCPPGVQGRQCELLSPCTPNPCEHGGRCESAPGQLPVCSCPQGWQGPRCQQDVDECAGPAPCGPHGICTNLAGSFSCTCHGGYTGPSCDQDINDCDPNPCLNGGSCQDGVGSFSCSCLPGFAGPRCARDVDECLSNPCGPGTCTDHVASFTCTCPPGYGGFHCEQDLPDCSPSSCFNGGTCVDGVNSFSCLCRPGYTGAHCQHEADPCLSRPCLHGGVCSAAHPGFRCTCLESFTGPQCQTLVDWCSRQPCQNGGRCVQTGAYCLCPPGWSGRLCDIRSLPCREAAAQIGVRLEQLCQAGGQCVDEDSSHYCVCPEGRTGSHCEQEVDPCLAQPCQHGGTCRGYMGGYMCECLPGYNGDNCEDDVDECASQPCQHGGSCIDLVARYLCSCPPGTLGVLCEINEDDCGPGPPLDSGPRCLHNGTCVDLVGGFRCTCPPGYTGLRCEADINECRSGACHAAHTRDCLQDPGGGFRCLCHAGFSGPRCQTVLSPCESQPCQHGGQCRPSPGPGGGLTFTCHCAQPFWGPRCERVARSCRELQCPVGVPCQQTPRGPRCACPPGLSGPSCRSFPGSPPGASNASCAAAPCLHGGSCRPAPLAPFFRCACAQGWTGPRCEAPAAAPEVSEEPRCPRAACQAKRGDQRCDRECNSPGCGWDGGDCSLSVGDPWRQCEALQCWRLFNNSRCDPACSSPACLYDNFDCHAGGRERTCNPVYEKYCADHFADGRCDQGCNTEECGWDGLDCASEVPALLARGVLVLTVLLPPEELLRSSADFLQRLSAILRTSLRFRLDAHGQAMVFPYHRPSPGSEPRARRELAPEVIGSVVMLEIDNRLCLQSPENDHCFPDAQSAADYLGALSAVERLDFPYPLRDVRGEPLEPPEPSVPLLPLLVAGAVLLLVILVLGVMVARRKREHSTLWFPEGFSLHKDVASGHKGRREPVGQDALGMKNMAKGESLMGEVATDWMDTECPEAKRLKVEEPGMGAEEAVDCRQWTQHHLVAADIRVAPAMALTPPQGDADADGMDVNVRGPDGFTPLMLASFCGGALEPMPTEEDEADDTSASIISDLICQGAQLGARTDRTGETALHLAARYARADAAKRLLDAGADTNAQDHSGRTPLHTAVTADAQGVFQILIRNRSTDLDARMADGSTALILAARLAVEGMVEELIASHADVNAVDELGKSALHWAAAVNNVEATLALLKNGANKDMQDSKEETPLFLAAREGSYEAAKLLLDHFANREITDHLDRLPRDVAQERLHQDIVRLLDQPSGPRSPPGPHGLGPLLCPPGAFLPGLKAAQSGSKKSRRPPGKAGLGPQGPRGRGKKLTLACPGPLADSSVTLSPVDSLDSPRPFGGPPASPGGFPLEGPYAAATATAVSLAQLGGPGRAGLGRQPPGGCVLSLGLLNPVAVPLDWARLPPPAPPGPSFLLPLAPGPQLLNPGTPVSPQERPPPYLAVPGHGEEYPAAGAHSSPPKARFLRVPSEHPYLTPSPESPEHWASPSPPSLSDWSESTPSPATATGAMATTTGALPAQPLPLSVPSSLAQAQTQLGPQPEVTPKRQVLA
# Chain of Torsin-1A-interacting protein 2 (Homo sapiens) (Q8NFQ8 whole entry, looked up): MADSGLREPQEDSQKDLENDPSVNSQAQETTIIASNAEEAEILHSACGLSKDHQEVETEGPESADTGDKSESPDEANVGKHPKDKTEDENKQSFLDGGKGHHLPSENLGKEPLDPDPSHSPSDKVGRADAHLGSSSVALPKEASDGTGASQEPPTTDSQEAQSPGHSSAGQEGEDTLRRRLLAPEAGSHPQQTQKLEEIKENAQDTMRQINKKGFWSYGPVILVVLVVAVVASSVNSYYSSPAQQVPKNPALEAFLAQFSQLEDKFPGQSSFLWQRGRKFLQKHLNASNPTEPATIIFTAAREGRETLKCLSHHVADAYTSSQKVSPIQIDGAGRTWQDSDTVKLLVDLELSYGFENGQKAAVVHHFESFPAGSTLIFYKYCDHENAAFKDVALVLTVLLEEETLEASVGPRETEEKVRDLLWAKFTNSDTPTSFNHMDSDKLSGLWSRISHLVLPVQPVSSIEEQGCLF
Structure (SMILES),composite z-score [1],composite z-score [2],composite z-score [3],composite z-score [4],composite z-score [5],composite z-score [6],composite z-score [7],z-score [8],composite z-score [9],composite z-score [10],composite z-score [11],z-score [12],z-score [13],z-score [14],composite z-score [15],z-score [16],composite z-score [17],composite z-score [18],composite z-score [19],composite z-score [20]
O=C1OCC=C[C@H]2OC34C=CCN(CCN5CCOCC5)C(=O)[C@H]3N(CCO)C(=O)[C@@H]4[C@@H]12 (stereo not given in full),-0.341,-0.483,-0.0985,-0.659,-0.273,0.605,0.242,1.02 (inactive),-0.218,-0.412,1.15,-0.674 (inactive),-0.537 (inactive),-0.12 (inactive),0.431,-0.653 (inactive),-0.417,0.928,0.534,-0.139
CC(C)=CCCC(C)=CC(O)C1C=CC2C(=O)N(c3ccccc3)C(=O)C2N1Nc1ccc(C(C)C)cc1 (stereo not given),-0.345,-0.687,0.0218,0.249,1.21,1.63,1.06,0.821 (inactive),1.07,-0.13,0.629,0.437 (inactive),0.834 (inactive),1.07 (inactive),3,-0.589 (inactive),0.0937,0.0026,1.05,-0.0234
Cc1ccc(S(=O)(=O)N2C[C@@H](C(=O)O)[C@H](Sc3ccccc3)C[C@H]2c2ccccc2)cc1,0.265,0.57,0.172,1.15,1.61,1.3,1.12,-2.97 (inactive),1.56,-0.34,1.55,-0.552 (inactive),0.972 (inactive),-0.727 (inactive),3.41,-0.385 (inactive),0.237,0.228,0.988,0.0478
